Inconclusive results are not listed. A call without a number means that no potency is given here. Calls of active or inactive are those of the source. Unless noted, calls follow the shape of the full dose curve.
Experiments:
[1] = Nuclear factor erythroid 2-related factor 2/antioxidant responsive element (Nrf2/ARE) small molecule agonists: qHTS cell viability counter screen in human keratinocytes (AID 1919968; active = well fitted curve in the direction sought with a large enough effect in the repeat runs; an effect the other way counts as inactive or inconclusive; also: nearly all actives have a fitted effect of over 55% in size)
Method in brief: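 KeratinoSens cells (HaCaT keratinocytes stably carrying an ARE-luciferase reporter) were seeded at 1,500 cells/well and rested 5 h at 37 C/5% CO2. They were then exposed to compounds in DMSO for 23 h. Viability was read by CellTiter-Fluor fluorescence after 1 h.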

[2] = target: Gonadotropin-releasing hormone receptor (Homo sapiens) (UniProt P30968); assay: Human gonadotropin-releasing hormone receptor (GnRHR) small molecule agonists, calcium flux assay in GnRHR-HEK293 cells (AID 1920063); also: nearly all actives have a fitted effect of over 35% in size
Method in brief: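 HEK293 cells stably expressing human GnRHR were plated 18 h at 37 °C, loaded with calcium dye 1 h at 37 °C, then given compound in agonist mode; fluorescence (Ex/Em 480/540) read kinetically for 3 min at 1 s intervals.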

[3] = target: KiSS-1 receptor (Homo sapiens) (UniProt Q969F8); assay: Human kisspeptin (KISS1R) small molecule agonists, calcium flux assay in KISS1R-HEK293 cells (AID 1920064; active = well fitted curve in the direction sought with a large enough effect in the repeat runs; an effect the other way counts as inactive or inconclusive)
Method in brief: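 HEK293 cells stably expressing human KISS1R were plated 18 h at 37 °C, loaded with calcium dye for 1 h at 37 °C, then given compound by pin tool. Fluorescence (Ex/Em 480/540) was read kinetically for 3 min.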

[4] = G protein-coupled receptor (GPCR) small molecule agonists, calcium flux assay: HEK293 wild type cell line counter screen (AID 1920065)
Method in brief: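 Cells were plated and cultured 18 h at 37 C/5% CO2, then loaded with calcium dye for 1 h at 37 C. Compounds in DMSO were pin-transferred in agonist mode, and fluorescence (Ex/Em 480/540) was read kinetically for 3 min at 1 s intervals.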

[5] = p53 small molecule agonists, cell-based qHTS assay with human liver microsomes (AID 1963577);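 also: p53 response element beta-lactamase reporter cells with liver microsomes plus NADPH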
Method in brief: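 With metabolic activation: human liver microsomes (0.5 mg/mL final) plus NADPH (0.5 mg/mL final) added alongside compounds to p53RE-bla cells; 16 h 37 C exposure; beta-lactamase read by LiveBLAzer fluorescence.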

[6] = p53 small molecule agonists, cell-based qHTS assay with rat liver microsomes (AID 1963578)
Method in brief: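 Metabolic activation by rat liver microsomes and NADPH, each 0.5 mg/mL final, added right after compounds to p53RE-bla reporter cells (4,000/well, plated 5 h earlier). 16 h at 37 C, then LiveBLAzer substrate for 2 h at room temperature in the dark; fluorescence read-out.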

[7] = p53 small molecule agonists, cell-based qHTS assay with rat liver microsomes: qHTS cell viability counter screen (AID 1963580); also: nearly all actives have a fitted effect of over 45% in size
Method in brief: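 In HCT-116 cells carrying a p53 response element-bla reporter, compounds were metabolically activated in situ by rat liver microsomes with NADPH over 16 h. Cell ATP content then served as the cytotoxicity measure.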

[8] = p53 small molecule agonists, cell-based qHTS assay: qHTS cell viability counter screen (AID 1963581); also: nearly all actives have a fitted effect of over 45% in size
Method in brief: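 p53RE-bla HCT-116 cells were exposed to compounds for 16 h at 37 C; after the beta-lactamase FRET read in the same wells, CellTiter-Glo was added and luminescence (intracellular ATP) read after 30 min at room temperature.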

[9] = p53 small molecule agonists, cell-based qHTS assay (AID 1963582; active = well fitted activation curve with a large enough effect in the signal ratio in the repeat runs, not every such curve was filed as active; the % refers to the signal ratio)
Method in brief: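 p53RE-bla beta-lactamase reporter cells rested 5 h at 37 C/5% CO2, then received compounds in DMSO by pin transfer and were incubated 16 h at 37 C. LiveBLAzer B/G FRET substrate was loaded for 2 h at room temperature before fluorescence reading.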

[10] = target: 5-hydroxytryptamine receptor 2A (Homo sapiens) (UniProt P28223); assay: 5-hydroxytryptamine receptor 2A (HTR2A) small molecule agonists, cell-based qHTS assay (AID 1963587); also: nearly all actives have a fitted effect of over 30% in size; also: potency is read from the fitted curve at half-maximal effect
Method in brief: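 HTR2A-CHO cells, plated 18 h at 37 C/5% CO2, dye-loaded 1 h at 37 C; compounds in DMSO added by pin tool (agonist mode). Intracellular calcium flux read as kinetic fluorescence on FDSS over 2 min at 1 s intervals.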

[11] = target: Muscarinic acetylcholine receptor M1 (Homo sapiens) (UniProt P11229); assay: Cholinergic receptor muscarinic 1 (CHRM1) small molecule antagonists, cell-based qHTS assay (AID 1963588); also: nearly all actives have a fitted effect of over 40% in size; also: potency is read from the fitted curve at half-maximal effect
Method in brief: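 CHRM1-CHO calcium-flux assay, antagonist mode. Cells were seeded 18 h, dye-loaded 1 h at 37 C and given compound for 5 min at RT, then acetylcholine was added at 50nM. FDSS fluorescence was read 3 min; 15 concentrations, three runs.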

[12] = target: Muscarinic acetylcholine receptor M1 (Homo sapiens) (UniProt P11229); assay: Cholinergic receptor muscarinic 1 (CHRM1) small molecule agonists, cell-based qHTS assay (AID 1963589); also: nearly all actives have a fitted effect of over 35% in size
Method in brief: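 CHO cells stably expressing human CHRM1, seeded 18 h at 37 C/5% CO2, dye-loaded 1 h at 37 C, then given compound in agonist mode; intracellular calcium fluorescence read kinetically at 1 s intervals. Fifteen concentrations, three independent runs.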

[13] = cAMP Responsive Elements (CRE) small molecule agonists, cell-based qHTS assay (AID 1963590)
Method in brief: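 CRE-bla HEK 293T cells in DMEM with 10% dialyzed FBS, NEAA, pyruvate and 25 mM HEPES were plated 18 h at 37 C/5% CO2, then exposed to compounds in DMSO for 3 h before LiveBLAzer B/G FRET substrate addition.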

[14] = target: Beta-2 adrenergic receptor (Homo sapiens) (UniProt P07550); assay: Adrenergic beta2 receptor (ADRB2) small molecule antagonists, cell-based qHTS assay (AID 1963592); also: nearly all actives have a fitted effect of over 50% in size; also: potency is read from the fitted curve at half-maximal effect
Method in brief: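 Cells (CHO, stable ADRB2 overexpression) incubated 18-20hr at 37C; compounds added from DMSO; agonist mix (1nM isoproterenol, 100uM IBMX, 25uM Ro-20-1724) added; 0.5hr RT; d2-cAMP and anti-cAMP-cryptate added; 1hr RT; 665/615 nm read.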

[15] = target: D(2) dopamine receptor (Homo sapiens) (UniProt P14416); assay: Dopamine D2 receptor (DRD2) small molecule agonists, cell-based qHTS assay (AID 1963594); also: nearly all actives have a fitted effect of over 35% in size
Method in brief: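 HEK293 cells stably expressing DRD2 were cultured 24 h at 37 C, then given Ro20-1724 (0.1 mM final) and compounds for 10 min at room temperature. NKH477 (200nM) was then added for 30 min. cAMP was read by HTRF.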

[16] = target: D(2) dopamine receptor (Homo sapiens) (UniProt P14416); assay: Dopamine D2 receptor (DRD2) small molecule antagonists, cell-based qHTS assay (AID 1963595; active = well fitted inhibition curve with a large enough effect in the signal ratio in the repeat runs, with a control signal flat; the % refers to the signal ratio)
Method in brief: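 Human DRD2 antagonist qHTS measuring cAMP by HTRF. The cells are exposed to compound for 10 min, then to NKH477 (200 nM) and quinpirole (12 nM) for 30 min at RT, with Ro20-1724 (0.1 mM) present throughout.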

[17] = p53 small molecule agonists, cell-based qHTS assay with human liver microsomes: qHTS cell viability counter screen (AID 1963579); also: nearly all actives have a fitted effect of over 45% in size
Method in brief: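 Metabolic activation used human liver microsomes and NADPH, both 0.5 mg/mL final, over 16 hours at 37 C on p53RE-bla cells (4,000/well). Cytotoxicity measured by CellTiter-Glo luminescence, 30 min at room temperature.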

[18] = target: 5-hydroxytryptamine receptor 2A (Homo sapiens) (UniProt P28223); assay: 5-hydroxytryptamine receptor 2A (HTR2A) small molecule antagonists, cell-based qHTS assay (AID 1963586); also: nearly all actives have a fitted effect of over 45% in size; also: potency is read from the fitted curve at half-maximal effect
Method in brief: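 Antagonist-mode intracellular calcium assay: DOI (4 nM) added after 5 min compound pre-incubation at room temperature to dye-loaded HTR2A-CHO cells. Fluorescence followed for 3 min, sampled every second.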

[19] = target: Beta-2 adrenergic receptor (Homo sapiens) (UniProt P07550); assay: Adrenergic beta2 receptor (ADRB2) small molecule agonists, cell-based qHTS assay (AID 1963593);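 also: CHO cells stably overexpressing human ADRB2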
Method in brief: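 CHO cells stably over-expressing ADRB2 were plated overnight at 37C, then dosed with compounds plus a stimulation mix containing 100uM IBMX and 25uM Ro-20-1724 for 0.5hr at room temperature. cAMP was measured by HTRF competition, 1hr.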

[20] = cAMP Responsive Elements (CRE) small molecule antagonists, cell-based qHTS assay (AID 1963591; active = well fitted inhibition curve with a large enough effect in the signal ratio in the repeat runs, not every such curve was filed as active; the % refers to the signal ratio)
Method in brief: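 CRE-bla HEK293T cells were plated 18 h at 37 °C/5% CO2, pinned with compound in DMSO, then stimulated with NKH477 at 0.25 uM final for 3 h. LiveBLAzer B/G FRET substrate was added and plates incubated 2 h at room temperature.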

Gonadotropin-releasing hormone receptor (Homo sapiens), sequence (P30968 whole entry, looked up): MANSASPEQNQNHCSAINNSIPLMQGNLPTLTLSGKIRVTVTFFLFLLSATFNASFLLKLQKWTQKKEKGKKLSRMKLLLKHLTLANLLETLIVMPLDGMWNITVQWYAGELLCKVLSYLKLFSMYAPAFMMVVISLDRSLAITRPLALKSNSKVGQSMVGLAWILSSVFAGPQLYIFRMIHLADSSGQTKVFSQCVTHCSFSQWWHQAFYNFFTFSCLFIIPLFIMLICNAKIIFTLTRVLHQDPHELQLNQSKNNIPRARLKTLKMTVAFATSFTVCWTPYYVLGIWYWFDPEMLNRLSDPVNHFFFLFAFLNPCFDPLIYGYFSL
KiSS-1 receptor (Homo sapiens), sequence (Q969F8 whole entry, looked up): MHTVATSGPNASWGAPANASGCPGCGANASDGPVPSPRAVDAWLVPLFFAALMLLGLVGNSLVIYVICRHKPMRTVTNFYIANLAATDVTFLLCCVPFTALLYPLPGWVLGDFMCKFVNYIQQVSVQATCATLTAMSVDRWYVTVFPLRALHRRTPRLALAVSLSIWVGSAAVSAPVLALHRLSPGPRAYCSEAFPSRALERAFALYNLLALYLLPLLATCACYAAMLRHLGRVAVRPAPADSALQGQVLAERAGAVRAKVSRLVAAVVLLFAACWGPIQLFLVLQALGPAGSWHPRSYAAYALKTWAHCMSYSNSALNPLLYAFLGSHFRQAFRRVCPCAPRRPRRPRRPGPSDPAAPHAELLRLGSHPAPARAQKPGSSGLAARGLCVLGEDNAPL
Beta-2 adrenergic receptor (Homo sapiens), sequence (P07550 whole entry, looked up): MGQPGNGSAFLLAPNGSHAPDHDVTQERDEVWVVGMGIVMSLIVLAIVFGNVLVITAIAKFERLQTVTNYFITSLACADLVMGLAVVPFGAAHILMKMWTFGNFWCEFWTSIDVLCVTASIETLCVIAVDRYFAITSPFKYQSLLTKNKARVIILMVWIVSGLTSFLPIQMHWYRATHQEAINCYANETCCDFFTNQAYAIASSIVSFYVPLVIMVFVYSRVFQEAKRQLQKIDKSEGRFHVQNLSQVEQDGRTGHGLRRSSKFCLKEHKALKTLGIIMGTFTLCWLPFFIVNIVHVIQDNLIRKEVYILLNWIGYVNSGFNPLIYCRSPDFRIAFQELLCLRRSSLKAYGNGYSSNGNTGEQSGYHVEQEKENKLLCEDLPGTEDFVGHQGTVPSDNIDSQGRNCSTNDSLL
Muscarinic acetylcholine receptor M1 (Homo sapiens), sequence (P11229 whole entry, looked up): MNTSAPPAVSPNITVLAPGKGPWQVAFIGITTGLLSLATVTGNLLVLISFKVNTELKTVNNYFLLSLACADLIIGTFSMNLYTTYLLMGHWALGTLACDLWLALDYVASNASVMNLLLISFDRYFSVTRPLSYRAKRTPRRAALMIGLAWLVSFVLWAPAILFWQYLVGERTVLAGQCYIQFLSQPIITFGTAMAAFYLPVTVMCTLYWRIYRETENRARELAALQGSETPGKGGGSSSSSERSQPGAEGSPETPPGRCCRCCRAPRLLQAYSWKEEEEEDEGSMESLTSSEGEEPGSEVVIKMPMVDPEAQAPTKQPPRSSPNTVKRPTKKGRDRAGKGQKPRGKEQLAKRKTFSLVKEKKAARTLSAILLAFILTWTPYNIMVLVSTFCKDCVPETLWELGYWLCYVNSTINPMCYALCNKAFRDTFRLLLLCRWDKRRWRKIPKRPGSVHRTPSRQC
5-hydroxytryptamine receptor 2A (Homo sapiens), sequence (P28223 whole entry, looked up): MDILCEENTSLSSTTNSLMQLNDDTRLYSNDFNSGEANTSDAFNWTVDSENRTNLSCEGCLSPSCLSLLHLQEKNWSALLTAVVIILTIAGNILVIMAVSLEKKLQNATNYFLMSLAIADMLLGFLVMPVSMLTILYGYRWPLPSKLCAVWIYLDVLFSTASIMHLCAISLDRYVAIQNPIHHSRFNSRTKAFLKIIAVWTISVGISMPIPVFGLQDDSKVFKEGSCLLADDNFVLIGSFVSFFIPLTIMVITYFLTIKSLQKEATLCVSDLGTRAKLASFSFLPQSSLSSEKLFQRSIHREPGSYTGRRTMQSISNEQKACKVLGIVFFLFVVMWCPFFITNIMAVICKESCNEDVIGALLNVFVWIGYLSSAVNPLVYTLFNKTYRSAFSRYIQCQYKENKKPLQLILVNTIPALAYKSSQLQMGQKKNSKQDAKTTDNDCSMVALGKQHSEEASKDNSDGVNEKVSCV
D(2) dopamine receptor (Homo sapiens), sequence (P14416 whole entry, looked up): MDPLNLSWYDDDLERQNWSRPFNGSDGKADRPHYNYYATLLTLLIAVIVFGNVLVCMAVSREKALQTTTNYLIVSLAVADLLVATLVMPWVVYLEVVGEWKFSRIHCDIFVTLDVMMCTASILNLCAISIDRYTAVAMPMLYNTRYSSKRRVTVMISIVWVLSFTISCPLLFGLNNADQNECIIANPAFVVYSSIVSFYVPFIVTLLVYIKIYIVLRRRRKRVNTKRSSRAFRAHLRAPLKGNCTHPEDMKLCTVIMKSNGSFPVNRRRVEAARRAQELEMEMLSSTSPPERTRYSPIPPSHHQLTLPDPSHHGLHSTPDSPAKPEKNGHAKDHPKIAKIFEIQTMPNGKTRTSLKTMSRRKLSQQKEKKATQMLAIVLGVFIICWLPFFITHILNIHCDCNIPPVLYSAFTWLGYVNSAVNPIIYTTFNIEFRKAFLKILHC

Structure (SMILES) | Potency [1] | Potency [2] | outcome [3] | outcome [4] | Potency [5] | Potency [6] | Potency [7] | Potency [8] | Potency [9] | Potency [10] | Potency [11] | Potency [12] | Potency [13] | Potency [14] | Potency [15] | Potency [16] | Potency [17] | Potency [18] | Potency [19] | Potency [20]
CCN(CCCCOC(=O)c1ccc(OC)c(OC)c1)C(C)Cc1ccc(OC)cc1 (stereo unspecified) | inactive | inactive | inactive | inactive | inactive | inactive | inactive | inactive | inactive | 12 µM (active) | 0.163 µM (active) | inactive | inactive | 13.3 µM (active) | inactive | inactive |  |  |  | 
c1ccc(C[P+](c2ccccc2)(c2ccccc2)c2ccccc2)cc1 | inactive | inactive | inactive | inactive | inactive | inactive |  |  |  | inactive | 4.72 µM (active) | inactive |  | inactive | inactive | inactive | inactive | inactive | inactive | 
CC(=O)OC(C)=O | inactive | inactive | inactive | inactive | inactive | inactive | inactive |  | inactive | inactive |  | inactive | inactive | inactive | inactive | inactive | inactive | inactive |  | inactive
CCCCOCCOC(=O)CCCCCCCCC(=O)OCCOCCCC | inactive | inactive | inactive | inactive | inactive | inactive | inactive | inactive | inactive | inactive | inactive | inactive |  | inactive | inactive | inactive |  | inactive | inactive | inactive
O=C(Cn1ccnc1[N+](=O)[O-])NCCO | inactive | inactive | inactive | inactive | inactive |  | inactive | inactive | inactive | inactive |  | inactive |  | inactive | inactive | inactive | inactive | inactive | inactive | inactive
CCN(CC)CC(=O)Nc1c(C)cccc1C(=O)OC | inactive | inactive |  | inactive | inactive | inactive | inactive | inactive | inactive | inactive | inactive | inactive |  | inactive |  | inactive |  | inactive | inactive | inactive
C=C(C)c1cccc(C(C)(C)N=C=O)c1 | inactive | inactive | inactive | inactive | inactive |  | inactive | inactive | inactive | inactive | inactive | inactive | inactive |  |  | inactive | inactive | inactive |  | inactive
Nc1ccnc(=O)[nH]1 | inactive | inactive | inactive |  | inactive | inactive |  | inactive | inactive | inactive | inactive |  | inactive | inactive | inactive | inactive | inactive | inactive |  | inactive
OC(CCN1CCCCC1)(c1ccccc1)c1ccccc1 | inactive | inactive | inactive | inactive |  | inactive | inactive | inactive | inactive | inactive |  | inactive | inactive | inactive | inactive | inactive | inactive | inactive |  | inactive
CN(C)CCCOC1(Cc2ccccc2)CCCCCC1 | inactive |  | inactive | inactive | inactive | inactive | inactive |  |  | inactive | inactive | inactive | inactive | inactive | inactive | inactive |  | 10.3 µM (active) | inactive | inactive
COc1ccc(/C=C/S(=O)(=O)NC(=O)c2ccc(C)cc2Cl)cc1 | inactive |  | inactive | inactive | inactive | inactive |  |  |  | inactive | inactive | inactive | inactive | inactive | inactive | inactive | inactive | inactive |  | 
Oc1cc2ccccc2cc1O | inactive | inactive | inactive |  | inactive | inactive | inactive |  | inactive | inactive | inactive | inactive | inactive | inactive | inactive | inactive | inactive | inactive | inactive | inactive
CCOC(=O)[C@H](CCc1ccccc1)N[C@@H](C)C(=O)N1CCC[C@H]1C(=O)O | inactive | inactive | inactive |  | inactive | inactive | inactive | inactive | inactive |  |  |  |  | inactive | inactive | inactive | inactive |  |  | inactive
OCC(O)c1ccccc1 (stereo unspecified) | inactive |  | inactive | inactive | inactive |  | inactive | inactive | inactive | inactive | inactive | inactive | inactive | inactive | inactive | inactive | inactive | inactive |  | inactive
